Cruzain inh noDet: qHTS Assay for Promiscuous and Specific Inhibitors of Cruzain (without detergent) | hit rate 2.3% among 200,000 | Potency, µM, actives largely listed as inhibitors | purified cruzain, Z-FR-AMC fluorescence, no detergent | Cruzipain (Trypanosoma cruzi), P25779; also: nearly all actives have a fitted effect of over 40% in size
Target sequence (P25779 123-467 limits assumed): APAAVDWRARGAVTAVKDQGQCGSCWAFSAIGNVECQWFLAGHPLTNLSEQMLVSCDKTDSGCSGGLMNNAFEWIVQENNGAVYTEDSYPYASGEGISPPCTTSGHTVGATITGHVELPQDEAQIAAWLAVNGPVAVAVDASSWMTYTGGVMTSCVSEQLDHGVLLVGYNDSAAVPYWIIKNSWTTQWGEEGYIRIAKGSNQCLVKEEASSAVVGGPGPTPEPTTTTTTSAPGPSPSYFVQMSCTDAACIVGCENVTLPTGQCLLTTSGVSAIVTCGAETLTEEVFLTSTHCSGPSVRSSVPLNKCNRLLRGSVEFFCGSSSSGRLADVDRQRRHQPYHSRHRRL
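Purified cruzain at 1.5 nM, pre-incubated 15 min with compound at room temperature in 100 mM sodium acetate pH 5.5, 5 mM DTT, 0.00005% Triton X-100. Reaction started with 2 uM Z-FR-AMC; AMC fluorescence increase over 60 s gives rate.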
FBPA Giardia inh: qHTS Assay for Inhibitors of Fructose-1,6-bisphosphate Aldolase from Giardia Lamblia | purified Giardia FBPA | Potency, µM (series often up to 59.6 µM), actives largely listed as inhibitors | hit rate 0.71% among 290,000 | AID 2451, 2010; also: nearly all actives have a fitted effect of over 55% in size
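Giardia FBPA (40 nM reagent) was preincubated 10 min at RT with compound (up to 57.5 uM final), then substrate plus GAPDH/TPI/NAD/arsenate coupling system with diaphorase/resazurin was added; resorufin fluorescence (525/598 nm) was read after 20 min.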
Cruzain inh Det: qHTS Assay for Promiscuous and Specific Inhibitors of Cruzain (with detergent); hit rate 0.43% among 200,000; AID 1478, 2009; Potency, µM, hits mostly inhibitors; purified cruzain, Z-FR-AMC fluorescence, 0.01% Triton; also: nearly all actives have a fitted effect of over 40% in size
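Enzyme 1.5 nM, Z-FR-AMC 2 uM, NaOAc 100 mM pH 5.5, DTT 5 mM, Triton X-100 0.01%; 15 min RT compound preincubation; kinetic ex360/em450, 60 s delta.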
Each line names hits and unclear results; the compound was inactive in the other large screens. This is one part of a sample in which hits are shown more often than they occur. Calls follow the shape of the dose curve; as a rule, active = well fitted curve in the direction sought with a large enough effect; inconclusive = small, poorly fitted or top-dose-only effect, or another doubt; inactive = no such curve, though single readings can be large; an effect the other way counts as inactive or inconclusive.

O=c1[nH]c(SCc2nc3c(cnn3-c3ccccc3)c(=O)[nH]2)nc2ccccc12	none
CCOC(=O)N1CCc2c(sc3c2c(=O)n(CCc2ccccc2)c(=O)n3Cc2cc(C)ccc2C)C1	none (no result: FBPA Giardia inh)
Cc1cccc2c1N(C(=O)c1ccco1)C(C)(C)c1ssc(=S)c1-2	none
COc1ccc(OC)c(NC(=O)c2ccc(CN(c3cc(Cl)ccc3C)S(=O)(=O)c3ccccc3)cc2)c1	Cruzain inh noDet 10µM
COc1ccc(-c2nc(C(=O)Nc3cccc(C(C)=O)c3)nn2-c2ccc(Cl)cc2)cc1	none (no result: FBPA Giardia inh)
Cc1c(C(=O)OCc2ccccc2)[nH]c2c1C(=O)CC(c1ccc(Cl)cc1)C2 (stereo not drawn)	Cruzain inh noDet 7.9µM (no result: FBPA Giardia inh)
COC(=O)c1sccc1NC(=O)/C=C\c1ccc(Cl)cc1Cl	Cruzain inh noDet 3.2µM
O=C(O)CCCN1C(=O)/C(=C/c2cn(-c3ccccc3)nc2-c2cccs2)SC1=S	none (no result: Cruzain inh noDet, Cruzain inh Det)
Cn1c(=O)oc2cc(S(=O)(=O)NCCC(=O)Nc3ccc(F)cc3F)ccc21	none (no result: FBPA Giardia inh)
CC(=O)OCC(NC(=O)C(CCCCNC(=O)OCc1ccccc1)NC(=O)OC(C)(C)C)C1OC(n2cc(C)c(=O)[nH]c2=O)C(OC(C)=O)C1OC(C)=O (stereo not drawn)	none (no result: Cruzain inh noDet, Cruzain inh Det)
O=C(NNC(=O)c1sc2cccc(Cl)c2c1Cl)NC1CCCCC1	none
Cc1ccc(NC2CC(=O)N(c3ccc(N4CCCCC4)cc3)C2=O)cc1 (stereo not drawn)	Cruzain inh noDet 7.9µM
Nc1nccc(Nc2ccc(S(N)(=O)=O)cc2)n1	none (no result: FBPA Giardia inh)
O=C(/C(=C(\[O-])c1ccccc1)[n+]1ccc2ccccc2c1)c1ccc(Cl)cc1	Cruzain inh noDet 25µM
O=C1CCCC2=C1C(c1ccc(O)c(O)c1)c1c(ccc3ncccc13)N2 (stereo not drawn)	FBPA Giardia inh 6.29µM (no result: Cruzain inh noDet, Cruzain inh Det)
CCOC(=O)c1[nH]c2ccccc2c1NC(=O)c1ccccc1OC	none (no result: FBPA Giardia inh)
C(=N\Nc1nc(-c2ccccc2)cs1)/c1cccs1	Cruzain inh noDet 25.1µM
Cc1ccc(OCc2nc(-c3ccc(C(=O)NCCc4ccc(S(N)(=O)=O)cc4)cc3)oc2C)cc1	none (no result: FBPA Giardia inh)
O=C(Nc1ccc2c(c1)CCC2)c1cccc(S(=O)(=O)N2CCN(c3ccccc3)CC2)c1	Cruzain inh noDet 25.1µM
Cc1ccc(-c2c(CN3CCN(c4cc(Cl)ccc4C)CC3)csc2C)cc1	none (no result: FBPA Giardia inh)
N#C/C(=C\c1cc(O)c(O)c(O)c1)C(N)=O	FBPA Giardia inh 5µM (no result: Cruzain inh noDet, Cruzain inh Det)
C=CC=O	none (no result: FBPA Giardia inh)
COC(=O)c1ccccc1NC(=O)c1cc2sccc2n1C	none
O=[N+]([O-])c1ccc(N2CCCC2)cc1NC(c1ccccc1)c1ccccc1	Cruzain inh noDet 10µM
O=C(O)CCc1ccc(-c2ccccc2)[nH]1	none (no result: FBPA Giardia inh)
COc1ccc(CNC(=O)CSc2nc(-c3ccccc3)cc(-c3cccs3)c2C#N)cc1	Cruzain inh noDet 10µM
CC(=O)Nc1ccc(NC(=O)C(=O)c2cn(CC(=O)N3CCCCC3)c3ccccc23)cc1	none (no result: Cruzain inh noDet, Cruzain inh Det)
C[C@@H]1/C=C\CC(=O)OC[C@H](C)C(=O)N[C@@H](Cc2ccccc2)C(=O)OC1	none (no result: Cruzain inh noDet, Cruzain inh Det)
CC1(C)Cc2c(C#N)c(N3CCN(C(=O)c4ccccc4Cl)CC3)nc(-c3ccco3)c2CS1	Cruzain inh noDet inconclusive, Cruzain inh Det 11.2µM
Cc1cccc(CCNC(=O)c2ccc(CSCc3cccc(Cl)c3)o2)c1	none (no result: FBPA Giardia inh)
CCCOc1ccc(C2C(=O)N(C3CCCCCC3)CC(=O)N2Cc2ccc(OC)cc2)cc1OC (stereo not drawn)	none (no result: FBPA Giardia inh)
Cn1c(=O)c(-c2cccs2)nc2cnc(N3CCNCC3)nc21	none
C=C(C)Cn1c(CCCNC(=O)CC)nc2ccccc21	none
CC(=O)N1CCc2cc(Br)cc(S(=O)(=O)NCCc3cccc(C)c3)c21	none (no result: FBPA Giardia inh)
O=C(CN(Cc1ccccc1)S(=O)(=O)c1ccc2c(c1)OCCO2)Nc1ccc2c(c1)OCCO2	Cruzain inh noDet 20µM
Cc1cc(C)cc(OCC(=O)Nc2cccc(-c3nc4ccccc4[nH]3)c2)c1	none (no result: FBPA Giardia inh)
COc1cc2oc(=O)cc(-c3ccc(-c4ccc(C#N)cc4)cc3)c2c(OC)c1OC	Cruzain inh noDet 35µM
O=C(CNc1cccc(Cl)c1)c1ccc(Cl)cc1	Cruzain inh noDet 32µM
CC(C)(C)OC(=O)[C@H](C1N[C@@H](C(=O)O)C(C)(C)S1)N1C(=O)c2ccccc2C1=O (stereo partly drawn)	none (no result: FBPA Giardia inh)
O=C(/C(=C(\[O-])c1ccccc1)[n+]1ccc2ccccc2c1)c1ccccc1	Cruzain inh noDet inconclusive, FBPA Giardia inh inconclusive
CCOC(=O)CNc1oc(-c2ccccc2)nc1-c1ccccc1	none
N#Cc1ccc(CN2CCCC3(CCN(C(=O)c4cnccn4)CC3)C2)cc1	none
CCC(=O)Nc1ccc(C(=O)NNC(=O)C(c2ccccc2)c2ccccc2)cc1	Cruzain inh noDet inconclusive
CC1=Nc2cc(C(=O)NCCCOC(C)C)ccc2Sc2ccc(C)cc21	none (no result: Cruzain inh noDet, Cruzain inh Det)
